According to the supplement of paper PMC4466140:

Experiments:
Assay in all cases: SPOT peptide array binding signal intensity (averaged, normalized) (arbitrary units (background-subtracted, floor 0; scale differs between SH3 domains)); higher = stronger binding of the SH3 domain to the peptide
[1] = biological target: AgAbp1
Outline: (§1)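 Cellulose membranes carried synthetic 15-mer peptides with cysteines swapped for serines. These were incubated overnight at 4°C with 10 μg/ml of GST-fused SH3 domains from four yeast species in TBS-based blocking buffer. Binding signal, detected with anti-GST antibody and quantified in Genespotter, is the normalized, background-subtracted spot intensity averaged over replicates, in arbitrary units specific to each domain.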

[2] = biological target: AgBbc1
Outline: as §1

[3] = biological target: AgBem1-D1
Outline: as §1

[4] = biological target: AgBzz1-D1
Outline: as §1

[5] = biological target: AgBzz1-D2
Outline: as §1

[6] = biological target: AgCyk3
Outline: as §1

[7] = biological target: AgFus1
Outline: as §1

[8] = biological target: AgHof1
Outline: as §1

[9] = biological target: AgHse1
Outline: as §1

[10] = biological target: AgLsb1
Outline: as §1

[11] = biological target: AgLsb4
Outline: as §1

[12] = biological target: AgMyo5
Outline: as §1

[13] = biological target: AgNbp2
Outline: as §1

[14] = biological target: AgRvs167
Outline: as §1

[15] = biological target: AgSho1
Outline: as §1

[16] = biological target: AgSla1-D1-D2
Outline: as §1

[17] = biological target: AgSla1-D3
Outline: as §1

[18] = biological target: CaAbp1-D1
Outline: as §1

[19] = biological target: CaAbp1-D2
Outline: as §1

[20] = biological target: CaBbc1
Outline: as §1

[21] = biological target: CaBem1-D1
Outline: as §1

[22] = biological target: CaBzz1-D1
Outline: as §1

[23] = biological target: CaBzz1-D2
Outline: as §1

[24] = biological target: CaCyk3
Outline: as §1

[25] = biological target: CaFus1
Outline: as §1

[26] = biological target: CaHof1
Outline: as §1

[27] = biological target: CaHse1
Outline: as §1

[28] = biological target: CaLsb1
Outline: as §1

[29] = biological target: CaLsb4
Outline: as §1

[30] = biological target: CaMyo5
Outline: as §1

[31] = biological target: CaNbp2
Outline: as §1

[32] = biological target: CaRvs167
Outline: as §1

[33] = biological target: CaRvs167-3
Outline: as §1

[34] = biological target: CaSho1
Outline: as §1

[35] = biological target: CaSla1-D1-D2
Outline: as §1

[36] = biological target: CaSla1-D3
Outline: as §1

[37] = biological target: ScAbp1
Outline: as §1

[38] = biological target: ScBbc1
Outline: as §1

[39] = biological target: ScBem1-D1
Outline: as §1

[40] = biological target: ScBzz1-D1
Outline: as §1

[41] = biological target: ScBzz1-D2
Outline: as §1

[42] = biological target: ScCyk3
Outline: as §1

[43] = biological target: ScFus1
Outline: as §1

[44] = biological target: ScHof1
Outline: as §1

[45] = biological target: ScHse1
Outline: as §1

[46] = biological target: ScLsb1
Outline: as §1

[47] = biological target: ScLsb2
Outline: as §1

[48] = biological target: ScLsb3
Outline: as §1

[49] = biological target: ScLsb4
Outline: as §1

[50] = biological target: ScMyo3
Outline: as §1

[51] = biological target: ScMyo5
Outline: as §1

[52] = biological target: ScNbp2
Outline: as §1

[53] = biological target: ScPex13
Outline: as §1

[54] = biological target: ScRvs167
Outline: as §1

[55] = biological target: ScSho1
Outline: as §1

[56] = biological target: ScSla1-D1-D2
Outline: as §1

[57] = biological target: ScSla1-D3
Outline: as §1

[58] = biological target: SpAbp1-D1
Outline: as §1

[59] = biological target: SpBbc1
Outline: as §1

[60] = biological target: SpBzz1-D1
Outline: as §1

[61] = biological target: SpBzz1-D2
Outline: as §1

[62] = biological target: SpCyk3
Outline: as §1

[63] = biological target: SpHof1
Outline: as §1

[64] = biological target: SpHof1-2
Outline: as §1

[65] = biological target: SpHof1-3
Outline: as §1

[66] = biological target: SpHse1
Outline: as §1

[67] = biological target: SpLsb1
Outline: as §1

[68] = biological target: SpLsb4
Outline: as §1

[69] = biological target: SpMyo1
Outline: as §1

[70] = biological target: SpNbp2
Outline: as §1

[71] = biological target: SpPex13
Outline: as §1

[72] = biological target: SpRvs167
Outline: as §1

[73] = biological target: SpSla1-D1-D2
Outline: as §1

[74] = biological target: SpSla1-D3
Outline: as §1

B1: unnamed (peptide)
chain: SHRLWLYAAPKRPKT
SPOT peptide array binding signal intensity [1]: 15.5
SPOT peptide array binding signal intensity [2]: 42
SPOT peptide array binding signal intensity [3]: 110
SPOT peptide array binding signal intensity [4]: 46
SPOT peptide array binding signal intensity [5]: 42
SPOT peptide array binding signal intensity [6]: 0.5
SPOT peptide array binding signal intensity [7]: 296
SPOT peptide array binding signal intensity [8]: 26
SPOT peptide array binding signal intensity [9]: 5
SPOT peptide array binding signal intensity [10]: 0.5
SPOT peptide array binding signal intensity [11]: 28.5
SPOT peptide array binding signal intensity [12]: 5.5
SPOT peptide array binding signal intensity [13]: 29.5
SPOT peptide array binding signal intensity [14]: 2
SPOT peptide array binding signal intensity [15]: 23.5
SPOT peptide array binding signal intensity [16]: 44
SPOT peptide array binding signal intensity [17]: 11
SPOT peptide array binding signal intensity [18]: 63
SPOT peptide array binding signal intensity [19]: 37.5
SPOT peptide array binding signal intensity [20]: 100
SPOT peptide array binding signal intensity [21]: 52
SPOT peptide array binding signal intensity [22]: 73
SPOT peptide array binding signal intensity [23]: 38.5
SPOT peptide array binding signal intensity [24]: 7
SPOT peptide array binding signal intensity [25]: 266
SPOT peptide array binding signal intensity [26]: 0.5
SPOT peptide array binding signal intensity [27]: 26.2
SPOT peptide array binding signal intensity [28]: 1.5
SPOT peptide array binding signal intensity [29]: 48
SPOT peptide array binding signal intensity [30]: 18
SPOT peptide array binding signal intensity [31]: 133
SPOT peptide array binding signal intensity [32]: 14
SPOT peptide array binding signal intensity [33]: 24.5
SPOT peptide array binding signal intensity [34]: 149
SPOT peptide array binding signal intensity [35]: 10.5
SPOT peptide array binding signal intensity [36]: 17.8
SPOT peptide array binding signal intensity [37]: 41
SPOT peptide array binding signal intensity [38]: 7.75
SPOT peptide array binding signal intensity [39]: 19
SPOT peptide array binding signal intensity [40]: 42
SPOT peptide array binding signal intensity [41]: 71
SPOT peptide array binding signal intensity [42]: 20
SPOT peptide array binding signal intensity [43]: 260
SPOT peptide array binding signal intensity [44]: 3.25
SPOT peptide array binding signal intensity [45]: 404
SPOT peptide array binding signal intensity [46]: 0.5
SPOT peptide array binding signal intensity [47]: 3
SPOT peptide array binding signal intensity [48]: 64
SPOT peptide array binding signal intensity [49]: ≤ 0
SPOT peptide array binding signal intensity [50]: 10
SPOT peptide array binding signal intensity [51]: 18.5
SPOT peptide array binding signal intensity [52]: 30
SPOT peptide array binding signal intensity [53]: 8.75
SPOT peptide array binding signal intensity [54]: 18.3
SPOT peptide array binding signal intensity [55]: 309
SPOT peptide array binding signal intensity [56]: 32
SPOT peptide array binding signal intensity [57]: 5
SPOT peptide array binding signal intensity [58]: 45
SPOT peptide array binding signal intensity [59]: 5
SPOT peptide array binding signal intensity [60]: 171
SPOT peptide array binding signal intensity [61]: 0.5
SPOT peptide array binding signal intensity [62]: 3
SPOT peptide array binding signal intensity [63]: 84
SPOT peptide array binding signal intensity [64]: 24.5
SPOT peptide array binding signal intensity [65]: 216
SPOT peptide array binding signal intensity [66]: 157
SPOT peptide array binding signal intensity [67]: 35.5
SPOT peptide array binding signal intensity [68]: 38.5
SPOT peptide array binding signal intensity [69]: 7.5
SPOT peptide array binding signal intensity [70]: 30
SPOT peptide array binding signal intensity [71]: 23
SPOT peptide array binding signal intensity [72]: 7.33
SPOT peptide array binding signal intensity [73]: 3
SPOT peptide array binding signal intensity [74]: 15

B2: unnamed (peptide)
chain: QGYPRQPQRPQRYHP
SPOT peptide array binding signal intensity [61]: 0.5
SPOT peptide array binding signal intensity [62]: ≤ 0
SPOT peptide array binding signal intensity [63]: 5
SPOT peptide array binding signal intensity [64]: ≤ 0
SPOT peptide array binding signal intensity [65]: 0.5
SPOT peptide array binding signal intensity [66]: 2
SPOT peptide array binding signal intensity [67]: 4
SPOT peptide array binding signal intensity [68]: 1230
SPOT peptide array binding signal intensity [69]: ≤ 0
SPOT peptide array binding signal intensity [70]: ≤ 0
SPOT peptide array binding signal intensity [71]: 1
SPOT peptide array binding signal intensity [72]: 3
SPOT peptide array binding signal intensity [73]: ≤ 0
SPOT peptide array binding signal intensity [74]: ≤ 0
